miR122 inh = raises miR-122 sensor activity in Huh7 cells; Huh7 psiCHECK-miR122 Renilla luciferase sensor, 48 h; activation, % at 12.5 µM; hit rate 0.14% among 340,000; AID 623901;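 active = mean activation of 30% or more, with every replicate also reaching 30%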;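 note: 0% = median of neutral control wells and 100% = median of positive control wells; higher luciferase signal means stronger suppression of miR-122 activity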
An asterisk follows results filed as active. The entries come from a sample that favours hits as a whole.

SMILES	miR122 inh
COCC(=O)N(C)C[C@H]1Oc2ncc(C#Cc3ccncc3)cc2C(=O)N([C@@H](C)CO)C[C@@H]1C	7
CCCNC(=O)C[C@@H]1CC[C@H]2[C@H](COc3ccc(NC(=O)Cc4cccs4)cc3C(=O)N2C)O1	-207
C[C@H]1CN([C@@H](C)CO)S(=O)(=O)c2ccc(C#Cc3cccnc3)cc2O[C@@H]1CN(C)CC1CCOCC1	-3
C[C@@H]1CN([C@H](C)CO)C(=O)c2cc(-c3cccc(F)c3)cnc2O[C@@H]1CN(C)C(=O)c1ccccn1	0
CCC(=O)Nc1ccc2c(c1)OC[C@@H](C)N(C(=O)CN1CCOCC1)C[C@@H](C)[C@@H](OC)CN(C)C2=O	-15
C[C@@H]1CN([C@@H](C)CO)C(=O)c2cccc(NC(=O)c3ccc(-c4nccs4)cc3)c2O[C@H]1CN(C)Cc1ccc2c(c1)OCO2	38*
Cc1cc(C(F)F)n2ncc(C(=O)NCCc3ccccc3Cl)c2n1	33*
CCCC(=O)Nc1ccc2c(c1)C(=O)N(C)C[C@H](OC)[C@@H](C)CN[C@@H](C)CO2	4
C[C@H]1CN([C@@H](C)CO)C(=O)c2cc(-c3ccc(F)cc3)cnc2O[C@H]1CN(C)C(=O)c1ccccn1	-6
CC(C)NC(=O)Nc1cccc2c1O[C@@H](CN(C)Cc1ccc(C(F)(F)F)cc1)[C@H](C)CN([C@H](C)CO)C2=O	-91
COc1ccc(C(=O)Nc2ccc3c(c2)OC[C@@H](C)N(C)C[C@@H](C)[C@@H](OC)CN(C)C3=O)cc1	-1
C[C@H](CO)N1C[C@H](C)[C@H](CN(C)C(=O)Cc2ccccn2)Oc2ncc(-c3cccc(C(=O)N(C)C)c3)cc2C1=O	-5
CC(=O)N(C)C[C@@H]1Oc2cc(/C=C/c3ccccc3)ccc2S(=O)(=O)N([C@H](C)CO)C[C@H]1C	-8
C[C@@H]1CN([C@H](C)CO)C(=O)c2cc(C#CC3(O)CCCC3)cnc2O[C@H]1CN(C)C(=O)CN(C)C	0
C[C@@H]1CN([C@@H](C)CO)S(=O)(=O)c2ccc(-c3ccccc3)cc2O[C@@H]1CN(C)C(=O)CC1CC1	7
CCCC(=O)Nc1ccc2c(c1)OC[C@@H](C)N(C)C[C@@H](C)[C@@H](OC)CN(C)C2=O	0
O=C(C1CCCCC1)N1[C@H](CO)[C@@H]2c3ccccc3N(S(=O)(=O)c3ccccc3)C[C@@H]21	-96
Cc1cc(C(C)(C)C)cc(S(=O)(=O)NCCc2ccncc2)c1C	44*
COCC(=O)N(C)C[C@H]1Oc2ncc(C#Cc3ccccc3OC)cc2C(=O)N([C@H](C)CO)C[C@@H]1C	4
Cc1nn(C)cc1NC(=O)C[C@@H]1CC[C@H]2[C@@H](COc3ccc(NC(=O)Nc4cccc(Cl)c4)cc3C(=O)N2C)O1	48*
C/C=C/c1cnc2c(c1)C(=O)N([C@@H](C)CO)C[C@@H](C)[C@@H](CN(C)CC1CCOCC1)O2	0
C[C@H](O)C#Cc1ccc2c(c1)O[C@@H](CN(C)Cc1cccnc1)[C@@H](C)CN([C@@H](C)CO)S2(=O)=O	-2
CC(C)NC(=O)N(C)C[C@@H]1Oc2cc(C3=CCCCC3)ccc2S(=O)(=O)N([C@H](C)CO)C[C@H]1C	-4
C[C@H]1CCCCO[C@@H](CN(C)CC2CCCCC2)[C@@H](C)CN([C@@H](C)CO)C(=O)c2cc(NC(=O)Nc3cccc4ccccc34)ccc2O1	33*
CO[C@H]1CN(C)C(=O)c2cc(NC(=O)Nc3ccc(Cl)c(Cl)c3)ccc2OC[C@H](C)NC[C@H]1C	51*
SMILES	miR122 inh
CC(C)C#Cc1ccc2c(c1)O[C@@H](CN(C)C(=O)CN(C)C)[C@H](C)CN([C@@H](C)CO)S2(=O)=O	-16
C/C=C/c1cnc2c(c1)C(=O)N([C@@H](C)CO)C[C@H](C)[C@@H](CN(C)CC1CCOCC1)O2	-1
COc1ccccc1-c1ccc2c(c1)O[C@H](CN(C)C(=O)Nc1ccccc1)[C@@H](C)CN([C@@H](C)CO)S2(=O)=O	-32
COc1ccccc1NC(=O)N(C)C[C@H]1Oc2ncc(C#CCC(C)C)cc2C(=O)N([C@@H](C)CO)C[C@@H]1C	-6
Cc1cc(C(C)(C)CC(C)(C)C)ccc1OCCOCC[N+](C)(C)Cc1ccccc1	58*
COc1ccccc1S(=O)(=O)N(C)C[C@H]1Oc2ncc(-c3ccc(C)cc3)cc2C(=O)N([C@H](C)CO)C[C@H]1C	1
C[C@H](CO)N1C[C@H](C)[C@@H](CN(C)C(=O)c2ccccc2F)Oc2ncc(C#Cc3ccc(F)cc3)cc2C1=O	-8
CC(C)CC#Cc1ccc2c(c1)O[C@H](CN(C)C(=O)C1CCOCC1)[C@@H](C)CN([C@@H](C)CO)S2(=O)=O	19
CO[C@H]1CN(C)C(=O)c2ccc(NC(=O)Nc3cccc(F)c3)cc2OC[C@H](C)N(C)C[C@H]1C	-11
C[C@H]1CN([C@@H](C)CO)C(=O)c2cc(/C=C/c3ccccc3)cnc2O[C@H]1CN(C)S(=O)(=O)c1ccc(F)cc1	17
CNC[C@@H]1Oc2ncc(-c3ccc(C#N)cc3)cc2C(=O)N([C@H](C)CO)C[C@@H]1C	4
CCS(=O)(=O)Nc1ccc2c(c1)C(=O)N(C)C[C@H](OC)[C@@H](C)CN[C@@H](C)CO2	-3
CCc1ccccc1NC(=O)CN(C)C(=O)Cn1ncc(Cl)c(Cl)c1=O	63*
Cc1ccc(S(=O)(=O)N(C)C[C@@H]2Oc3cc(-c4cccc(F)c4)ccc3S(=O)(=O)N([C@@H](C)CO)C[C@H]2C)cc1	9
C/C=C/c1ccc2c(c1)O[C@@H](CN(C)C(=O)Cc1ccccn1)[C@H](C)CN([C@H](C)CO)S2(=O)=O	2
C[C@H](CO)N1C[C@H](C)[C@H](CN(C)C(=O)c2ccccn2)Oc2ncc(-c3cccc(F)c3)cc2C1=O	8
COc1cccc(C#Cc2ccc3c(c2)O[C@H](CN(C)C(=O)c2ccccn2)[C@H](C)CN([C@H](C)CO)S3(=O)=O)c1	6
CCC(=O)Nc1ccc2c(c1)OC[C@H](C)N(C(=O)c1ccccc1F)C[C@@H](C)[C@@H](OC)CN(C)C2=O	-3
C[C@H](O)C#Cc1ccc2c(c1)O[C@H](CN(C)Cc1cncnc1)[C@@H](C)CN([C@H](C)CO)S2(=O)=O	-17
CC(C)CC#Cc1cnc2c(c1)C(=O)N([C@H](C)CO)C[C@H](C)[C@@H](CN(C)C(=O)C1CCCCC1)O2	-10
CCN(CC)c1ccc(C(=C2C=CC(=[N+](CC)CC)C=C2)c2ccc(N(CC)CC)cc2)cc1	38*
C[C@H]1CN([C@@H](C)CO)C(=O)c2cc(C#Cc3ccccc3)cnc2O[C@@H]1CN(C)Cc1ccccn1	3
O=C(Nc1ccccc1)c1cc([N+](=O)[O-])ccc1NC1CCCCC1	-123
CO[C@H]1CN(C)C(=O)c2ccc(NC(=O)Nc3ccc(Cl)cc3)cc2OC[C@@H](C)N(C)C[C@@H]1C	3
COCC#Cc1cnc2c(c1)C(=O)N([C@@H](C)CO)C[C@@H](C)[C@H](CN(C)C(=O)Nc1c(C)noc1C)O2	5
CCCN1C[C@H](C)[C@H](OC)CN(C)C(=O)c2ccc(NS(C)(=O)=O)cc2OC[C@@H]1C	0
C[C@H]1CN([C@@H](C)CO)C(=O)c2cc(C#Cc3ccccc3)cnc2O[C@@H]1CN(C)C(=O)c1ccccn1	2
CNC[C@@H]1Oc2cc(C#C[C@H](C)O)ccc2S(=O)(=O)N([C@@H](C)CO)C[C@@H]1C	5
CO[C@@H]1CN(C)C(=O)c2cc(NC(=O)Cc3ccccc3)ccc2OC[C@@H](C)N(C)C[C@@H]1C	2
